Reference: PubChem BioAssay AID1159580 (chemical genetic matrix, 2015)
Where “and” joins values, the source holds several entries; their conditions need not be identical. Equal entries are not always repeated. Among all 5,500 compounds or so, about 2,000 (36%) were called active. Another 18% or so got no clear call; they are omitted. Rule as the data show it: active = normalized growth mostly below about 0.91 (no sharp cut-off); inconclusive = no clear call, values can overlap the other calls; inactive = mostly above about 0.92. The list shows a part of the results.

Assay: chemical genetic growth profiling, strain panel (AID 1159580);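 also: tested at 20 µM; growth read once vehicle control cultures reached saturation at 30 °C; 1 = growth at the plate median or of vehicle wells; lower values mean less growth of the strain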
Conditions: S. cerevisiae deletion strains, growth OD

Measured: normalized growth

C[n+]1cccc(C(=O)[O-])c1
inactive: locus YAL013W, strain DEP1, stronger effect = lower value 1.01 | locus YAL021C, strain ccr4, stronger effect = lower value 1.02 | locus YAL026C, strain drs2, stronger effect = lower value 0.972 | locus YAL030W, strain snc1, stronger effect = lower value 0.982 | locus YBL061C, strain skt5, stronger effect = lower value 0.975 | locus YBR009C, strain hhf1, stronger effect = lower value 0.99 | locus YBR021W, strain FUR4, stronger effect = lower value 1 | locus YBR023C, strain chs3, stronger effect = lower value 0.963 | locus YBR171W, strain sec66, stronger effect = lower value 0.958 | locus YBR229C, strain ROT2, stronger effect = lower value 1.01 | locus YBR231C, strain swc5, stronger effect = lower value 0.97 | locus YBR279W, strain paf1, stronger effect = lower value 0.972 | locus YCL011C, strain gbp2, stronger effect = lower value 0.97 | locus YCL016C, strain dcc1, stronger effect = lower value 0.998 | locus YCL029C, strain bik1, stronger effect = lower value 0.993 | locus YCL069W, strain vba3, stronger effect = lower value 0.941 | locus YCR088W, strain abp1, stronger effect = lower value 0.963 | locus YDL005C, strain med2, stronger effect = lower value 0.952 | locus YDL035C, strain GPR1, stronger effect = lower value 1.03 | locus YDL040C, strain nat1, stronger effect = lower value 0.981 | locus YDL074C, strain BRE1, stronger effect = lower value 1.03 | locus YDL101C, strain DUN1, stronger effect = lower value 1.03 | locus YDL134C, strain PPH21, stronger effect = lower value 1.07 | locus YDL185W, strain tfp1, stronger effect = lower value 0.999 | locus YDL192W, strain arf1, stronger effect = lower value 1.01 | locus YDR001C, strain nth1, stronger effect = lower value 0.965 | locus YDR069C, strain doa4, stronger effect = lower value 0.958 | locus YDR101C, strain arx1, stronger effect = lower value 0.995 | locus YDR137W, strain rgp1, stronger effect = lower value 0.974 | locus YDR150W, strain NUM1, stronger effect = lower value 1.01 | locus YDR159W, strain sac3, stronger effect = lower value 0.97 | locus YDR162C, strain NBP2, stronger effect = lower value 1.07 | locus YDR195W, strain ref2 0.91 | locus YDR297W, strain sur2, stronger effect = lower value 0.975 | locus YDR318W, strain mcm21, stronger effect = lower value 0.994 | locus YDR334W, strain swr1, stronger effect = lower value 0.965 | locus YDR335W, strain msn5, stronger effect = lower value 0.952 | locus YDR388W, stronger effect = lower value 0.996 | locus YDR392W, strain spt3, stronger effect = lower value 0.987 | locus YDR502C, strain sam2, stronger effect = lower value 1 | locus YEL003W, strain gim4, stronger effect = lower value 0.964 | locus YEL037C, strain rad23, stronger effect = lower value 0.964 | locus YEL061C, strain CIN8 (second series), stronger effect = lower value 0.923 | locus YEL061C, strain CIN8, stronger effect = lower value 1.01 | locus YER015W, strain faa2, stronger effect = lower value 0.983 | locus YER016W, strain bim1, stronger effect = lower value 0.967 | locus YER110C, stronger effect = lower value 0.995 | locus YER111C, strain swi4, stronger effect = lower value 0.942 | locus YER155C, strain BEM2 (second series), stronger effect = lower value 0.992 | locus YER155C, strain BEM2, stronger effect = lower value 0.999 | locus YER167W, strain BCK2, stronger effect = lower value 1.02 | locus YFR010W, strain ubp6, stronger effect = lower value 0.943 | locus YGL078C, strain dbp3, stronger effect = lower value 0.997 | locus YGL086W, strain mad1, stronger effect = lower value 1 | locus YGL167C, strain pmr1, stronger effect = lower value 0.984 | locus YGL173C, strain kem1, stronger effect = lower value 0.986 | locus YGL227W, strain vid30, stronger effect = lower value 0.957 | locus YGL240W, strain doc1, stronger effect = lower value 0.972 | locus YGL248W, strain PDE1, stronger effect = lower value 1.02 | locus YGL253W, strain hxk2, stronger effect = lower value 0.955 | locus YGR078C, strain PAC10, stronger effect = lower value 1.04 | locus YGR135W, strain pre9, stronger effect = lower value 1 | locus YGR229C, strain SMI1, stronger effect = lower value 1.04 | locus YGR252W, strain gcn5, stronger effect = lower value 0.966 | locus YHR013C, strain ard1, stronger effect = lower value 0.981 | locus YHR027C, strain rpn1, stronger effect = lower value 0.992 | locus YHR030C, strain SLT2, stronger effect = lower value 1.01 and 1.03 | locus YHR079C, strain IRE1 (second series), stronger effect = lower value 1.01 | locus YHR079C, strain IRE1, stronger effect = lower value 1.02 | locus YHR094C, strain hxt1, stronger effect = lower value 0.983 | locus YHR129C, strain ARP1, stronger effect = lower value 1.02 | locus YHR142W, strain chs7, stronger effect = lower value 0.955 | locus YHR200W, strain rpn10, stronger effect = lower value 1.01 | locus YIL066C, strain RNR3, stronger effect = lower value 1.05 | locus YIL073C, strain SPO22, stronger effect = lower value 1.02 | locus YIL125W, strain kgd1, stronger effect = lower value 0.984 | locus YIR030C, strain dcg1, stronger effect = lower value 1.01 | locus YJL092W, strain hpr5, stronger effect = lower value 0.937 | locus YJL095W, strain BCK1 (second series), stronger effect = lower value 0.971 | locus YJL095W, strain BCK1, stronger effect = lower value 1.07 and 1.01 | locus YJL115W, strain asf1, stronger effect = lower value 0.956 | locus YJL129C, strain trk1, stronger effect = lower value 0.936 | locus YJL134W, strain LCB3, stronger effect = lower value 1.01 | locus YJL154C, strain vps35, stronger effect = lower value 0.948 | locus YJL164C, strain tpk1, stronger effect = lower value 0.985 | locus YJL166W, strain qcr8, stronger effect = lower value 0.961 | locus YJL168C, strain set2, stronger effect = lower value 0.999 | locus YJL187C, strain SWE1 (second series), stronger effect = lower value 1.03 | locus YJL187C, strain SWE1, stronger effect = lower value 0.97 | locus YJR043C, strain POL32, stronger effect = lower value 1.04 | locus YJR066W, strain TOR1, stronger effect = lower value 0.975 | locus YJR075W, strain HOC1, stronger effect = lower value 1.03 | locus YKL009W, strain mrt4, stronger effect = lower value 1 | locus YKL068W, stronger effect = lower value 1.01 | locus YKL085W, strain MDH1 (second series), stronger effect = lower value 1.01 | locus YKL085W, strain MDH1, stronger effect = lower value 1.01 | locus YKL160W, strain elf1, stronger effect = lower value 0.996 | locus YKR001C, strain vps1, stronger effect = lower value 0.987 | locus YKR026C, strain gcn3, stronger effect = lower value 0.952 | locus YKR091W, strain srl3, stronger effect = lower value 0.966 | locus YLL001W, strain dnm1, stronger effect = lower value 0.97 | locus YLL026W, stronger effect = lower value 0.989 | locus YLL041C, strain sdh2, stronger effect = lower value 0.963 | locus YLR027C, strain aat2, stronger effect = lower value 0.983 | locus YLR039C, strain RIC1, stronger effect = lower value 1.12 | locus YLR058C, strain SHM2, stronger effect = lower value 1.02 | locus YLR102C, strain apc9, stronger effect = lower value 0.997 | locus YLR113W, strain HOG1, stronger effect = lower value 1.04 | locus YLR221C, strain rsa3, stronger effect = lower value 0.972 | locus YLR258W, strain gsy2, stronger effect = lower value 0.971 | locus YLR262C, strain YPT6 (second series), stronger effect = lower value 0.947 | locus YLR262C, strain YPT6, stronger effect = lower value 1.12 | locus YLR268W, strain sec22, stronger effect = lower value 1.02 | locus YLR320W, strain mms22, stronger effect = lower value 0.975 | locus YLR330W, strain CHS5, stronger effect = lower value 1.02 | locus YLR342W, strain FKS1 (second series), stronger effect = lower value 1.04 | locus YLR342W, strain FKS1, stronger effect = lower value 0.948 | locus YLR357W, strain rsc2, stronger effect = lower value 0.917 | locus YLR370C, strain arc18, stronger effect = lower value 0.972 | locus YLR371W, strain rom2, stronger effect = lower value 0.994 | locus YLR384C, strain iki3, stronger effect = lower value 0.961 | locus YLR418C, strain cdc73, stronger effect = lower value 1.02 | locus YML016C, strain PPZ1, stronger effect = lower value 1.02 | locus YML032C, strain rad52, stronger effect = lower value 1.01 | locus YML120C, strain ndi1, stronger effect = lower value 0.968 | locus YML124C, strain tub3, stronger effect = lower value 0.994 | locus YMR058W, strain fet3, stronger effect = lower value 0.986 | locus YMR078C, strain ctf18, stronger effect = lower value 0.998 | locus YMR125W, strain sto1, stronger effect = lower value 0.939 | locus YMR129W, stronger effect = lower value 0.975 | locus YMR205C, strain PFK2, stronger effect = lower value 0.974 | locus YMR223W, strain ubp8, stronger effect = lower value 1 | locus YMR231W, strain pep5, stronger effect = lower value 0.975 | locus YMR263W, strain SAP30, stronger effect = lower value 1.03 | locus YMR307W, strain GAS1, stronger effect = lower value 1.02 | locus YNL067W, strain RPL9B, stronger effect = lower value 1.03 | locus YNL071W, strain lat1, stronger effect = lower value 0.961 | locus YNL153C, strain GIM3, stronger effect = lower value 1.04 | locus YNL183C, strain NPR1, stronger effect = lower value 0.981 | locus YNL209W, strain ssb2, stronger effect = lower value 0.975 | locus YNL233W, strain BNI4, stronger effect = lower value 1.03 | locus YNL248C, strain rpa49, stronger effect = lower value 0.937 | locus YNL250W, strain rad50, stronger effect = lower value 0.999 | locus YNL271C, strain bni1, stronger effect = lower value 1 | locus YNL298W, strain CLA4, stronger effect = lower value 1.02 | locus YNL307C, strain MCK1, stronger effect = lower value 1 | locus YNL322C, strain KRE1 (second series), stronger effect = lower value 0.948 | locus YNL322C, strain KRE1, stronger effect = lower value 1 | locus YNR049C, strain mso1, stronger effect = lower value 0.962 | locus YNR052C, strain pop2, stronger effect = lower value 1 | locus YOL012C, strain htz1 1.15 | locus YOL147C, strain pex11, stronger effect = lower value 0.996 | locus YOR001W, strain rrp6, stronger effect = lower value 0.933 | locus YOR061W, strain CKA2, stronger effect = lower value 1.02 | locus YOR069W, strain VPS5, stronger effect = lower value 1.01 | locus YOR070C, strain gyp1, stronger effect = lower value 0.987 | locus YOR080W, strain dia2, stronger effect = lower value 0.978 | locus YOR083W, strain WHI5, stronger effect = lower value 0.992 | locus YOR106W, strain vam3, stronger effect = lower value 0.977 | locus YOR136W, strain idh2, stronger effect = lower value 1 | locus YOR144C, strain elg1, stronger effect = lower value 0.989 | locus YOR184W, strain ser1, stronger effect = lower value 1.02 | locus YOR231W, strain MKK1, stronger effect = lower value 1.04 | locus YOR265W, strain rbl2, stronger effect = lower value 0.98 | locus YOR270C, strain vph1, stronger effect = lower value 0.931 | locus YOR290C, strain snf2, stronger effect = lower value 1.01 | locus YOR316C, strain cot1, stronger effect = lower value 1.01 | locus YPL051W, strain arl3, stronger effect = lower value 0.999 | locus YPL055C, strain LGE1, stronger effect = lower value 1.02 | locus YPL078C, strain atp4, stronger effect = lower value 0.963 | locus YPL106C, strain sse1, stronger effect = lower value 0.932 | locus YPL240C, strain hsp82, stronger effect = lower value 0.963 | locus YPL241C, strain CIN2, stronger effect = lower value 1 | locus YPL256C, strain CLN2, stronger effect = lower value 1.02 | locus YPR119W, strain clb2, stronger effect = lower value 1.02 | locus YPR141C, strain kar3, stronger effect = lower value 1.01 | locus YPR163C, strain tif3, stronger effect = lower value 0.997 | locus YPR167C, strain met16, stronger effect = lower value 1.01 | strain wtn01, stronger effect = lower value 1.01
